Fluor 339 460 – intrinsic fluorescence of library compounds, ex339/em460 – biochemical, MLSMR library, data from DPM-DC assay, artefact control, profiling panel; fluorescence fold increase at 10 µM; compound autofluorescence, ex339/em460 nm, NADH buffer; stronger effect = higher value; 1 = no-compound wells, NADH background; AID 709; 5.5% of 65,000 active;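 active means at 10 µM, mean starting fluorescence two-fold or more over control wells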;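 further: signal is the first read of a kinetic run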
MK inhibit – blocks S. pneumoniae mevalonate kinase; 0.48% of 65,000 active; inhibition, % at 10 µM; purified MK, PK/LDH-coupled NADH absorbance 340 nm;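 active means ranked among the strongest by inhibition in the single 10 µM screen, a fixed top-ranked set picked for dose follow-up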
NADH coupling – inhibition of NAD/NADH coupling enzymes, library profiling; 0.02% of 65,000 active; IC50, µM (doses to about 10 µM), for inactives: top-dose inhibition; AID 774; coupled PK/LDH NADH assays, four targets;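 active means single-dose screening hits from any of four coupled enzyme assays that gave an IC50 when retested across doses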;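 further: the DPM-DC format reads NADH fluorescence rather than 340 nm absorbance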
A340 absorber – compound absorbs light at 340 nm; compound absorbance at 340 nm, fold over control; fold change at 10 µM; 65,000 tested, under 10 active;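 active means at 10 µM dose, initial 340 nm absorbance at least 2 fold that of control wells; inactive means change under 2 fold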;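 further: initial absorbance extrapolated from kinetic A340 decline of NADH oxidation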
Spn DPM-DC inh – blocks S. pneumoniae diphosphomevalonate decarboxylase; 0.49% of 65,000 active; AID 556; purified DPM-DC, PK/LDH coupled NADH fluorescence; calls only at 10 µM;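 active means the 320 compounds with the highest percent inhibition in the single-dose primary screen, excluding strongly autofluorescent ones, cut at about 32% in these data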;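 further: kinetic rate of NADH fluorescence loss reporting ADP formed by the decarboxylase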
Spn PMK inh – inhibitors of Streptococcus pneumoniae phosphomevalonate kinase | purified PMK, PK/LDH-coupled NADH absorbance 340 nm | inhibition, % at 10 µM | 0.49% of 65,000 active;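 active means top-ranked compounds by inhibition in the single 10 µM screen, taking a fixed number of the strongest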;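 further: 0% = full reaction with DMSO carrier and 100% = background rate without enzyme reaction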
The depositor's hits bear a star. Rows were chosen to be rich in hits. Some 6.3% of all compounds tested hit in one or more screens of this group.

O=C(NC1CCCc2ccccc21)C1CCN(C(=O)c2sccc2-n2cccc2)CC1 (stereo not drawn) was read as Fluor 339 460 1, MK inhibit 11, NADH coupling 5%, A340 absorber 1, Spn DPM-DC inh inactive and Spn PMK inh 4.
For Cc1cc(NCCN2CCOCC2)n2nc(C)c(-c3ccccc3)c2n1 the results were Fluor 339 460 1.1, MK inhibit 7, NADH coupling 3%, A340 absorber 0.99, Spn DPM-DC inh inactive and Spn PMK inh 10.
For CC(=O)Nc1nonc1-c1nc2ccccc2n1CCC(C)C the results were Fluor 339 460 1.2, MK inhibit 0, NADH coupling 5%, A340 absorber 1, Spn DPM-DC inh inactive and Spn PMK inh 6.
For O=C(NCc1ccccn1)c1nnc(Cc2ccc(Cl)cc2)o1 the results were Fluor 339 460 1.1, MK inhibit 2, NADH coupling 2%, A340 absorber 1, Spn DPM-DC inh inactive and Spn PMK inh 5.
COC(=O)c1ccc(C2C(C#N)=C(C)NC3=C2C(=O)CC(C)(C)C3)cc1 (stereo not drawn) was read as Fluor 339 460 4.7*, MK inhibit 5, NADH coupling 4%, A340 absorber 1 and Spn PMK inh 3.
Screening COc1ccc(OC)c2[nH]c(=O)c(CCNC(=O)c3ccc(Br)o3)cc12 returned Fluor 339 460 1.2, MK inhibit 0, NADH coupling 7%, A340 absorber 1, Spn DPM-DC inh inactive and Spn PMK inh 21.
CCn1c(=O)c2cc(C(=O)Nc3cc(C)on3)sc2c2ccccc21 was read as Fluor 339 460 2.2*, MK inhibit 5, NADH coupling 4%, A340 absorber 1.1 and Spn PMK inh 2.
Screening CCOC(=O)c1sc2nc(N3CCOCC3)c3c(c2c1N)CCC3 returned Fluor 339 460 3.6*, MK inhibit 17, NADH coupling 11%, A340 absorber 1.1 and Spn PMK inh 5.
Screening CN(C)CCN(Cc1ccccc1)c1ccnc(N(C)C)c1C#N returned Fluor 339 460 1.4, MK inhibit 56*, NADH coupling 22%, A340 absorber 1.1, Spn DPM-DC inh inactive and Spn PMK inh 7.
Screening O=C(Nc1ccc(N2CCN(Cc3ccccc3Cl)CC2)cc1)c1cccnc1 returned Fluor 339 460 1, MK inhibit 6, NADH coupling 3%, A340 absorber 1, Spn DPM-DC inh inactive and Spn PMK inh 4.
`N#Cc1nc(-c2ccco2)oc1N1CCc2ccccc2C1` gave Fluor 339 460 3.8*, MK inhibit 8, NADH coupling 8%, A340 absorber 1.1 and Spn PMK inh 8.
`Cc1nc2[nH]c(=O)c3c(n2n1)NC1=C(C(=O)CC(C)(C)C1)C3c1ccc(F)cc1` (stereo not drawn) gave Fluor 339 460 3.8*, MK inhibit 1, NADH coupling 5%, A340 absorber 1.1 and Spn PMK inh 8.
O=C(Nc1ccc(N2C(=O)C3C4C=CC(C4)C3C2=O)cc1)Nc1cccnc1 (stereo not drawn) was read as Fluor 339 460 0.98, MK inhibit 6, NADH coupling 11%, A340 absorber 0.96, Spn DPM-DC inh inactive and Spn PMK inh 16.
`COC(=O)[C@H](CCSC)NC(=O)N1CCN(c2cccc(C(F)(F)F)c2)CC1` gave Fluor 339 460 1.1, MK inhibit 9, NADH coupling 5%, A340 absorber 0.99, Spn DPM-DC inh inactive and Spn PMK inh 6.
For O=C(O)CCCCCNC(=O)CCn1cnc2ccccc2c1=O the results were Fluor 339 460 1.1, MK inhibit 2, NADH coupling 1%, A340 absorber 1, Spn DPM-DC inh inactive and Spn PMK inh 2.
Screening Cc1ccc(-c2cc(-c3ccc(F)cc3)nc(N)c2C#N)o1 returned Fluor 339 460 3.7*, MK inhibit 5, NADH coupling 9%, A340 absorber 1.1 and Spn PMK inh 12.
CN(C)CCNc1oc(COc2ccc(-c3ccccc3)cc2)nc1C#N was read as Fluor 339 460 1.1, MK inhibit 10, NADH coupling 6%, A340 absorber 1, Spn DPM-DC inh inactive and Spn PMK inh 7.
`COc1cc(CNc2ccc3[nH]c(=O)[nH]c3c2)cc(Cl)c1OCC(=O)NC(C)(C)C` gave Fluor 339 460 3*, MK inhibit 2, NADH coupling 11%, A340 absorber 1.1, Spn DPM-DC inh inactive and Spn PMK inh 4.
`CCOc1ccc(-c2nc(C#N)c(NC3CC3)o2)cc1` gave Fluor 339 460 3.8*, MK inhibit 13, NADH coupling 15%, A340 absorber 1 and Spn PMK inh 17.
`O=C(Cc1cccs1)N(Cc1ccco1)C1(C(=O)NC2CCCC2)CCCCC1` gave Fluor 339 460 1.1, MK inhibit 11, NADH coupling 4%, A340 absorber 0.99, Spn DPM-DC inh inactive and Spn PMK inh 1.
Screening Cc1ccc2nc3c(cc(C(=O)NCC4CCCO4)c(=N)n3CCCOC(C)C)c(=O)n2c1 (stereo not drawn) returned Fluor 339 460 3.7*, MK inhibit 19, NADH coupling 15%, A340 absorber 1.1 and Spn PMK inh 10.
`CCOC(=O)N1CCC(NC(=O)c2ccc3c(c2)N(CC)CCS3)CC1` gave Fluor 339 460 2.4*, MK inhibit 9, NADH coupling 4%, A340 absorber 0.99 and Spn PMK inh 5.
CCCCCn1c(N2CCC(C(N)=O)CC2)nc2c1c(=O)[nH]c(=O)n2C was read as Fluor 339 460 1.1, MK inhibit 3, NADH coupling 1%, A340 absorber 1, Spn DPM-DC inh inactive and Spn PMK inh 0.
Screening COC(=O)Nc1nnc(CCc2ccccc2)s1 returned Fluor 339 460 1, MK inhibit 6, NADH coupling 4%, A340 absorber 0.99, Spn DPM-DC inh inactive and Spn PMK inh 10.
For CCOC(=O)C1CCCCN1Cc1ccc(F)c(Br)c1 (stereo not drawn) the results were Fluor 339 460 1.1, MK inhibit 45*, NADH coupling 15%, A340 absorber 1, Spn DPM-DC inh inactive and Spn PMK inh 0.
For COc1cc2nc(N3CCN(C(=O)C4COc5ccccc5O4)CC3)nc(N)c2cc1OC (stereo not drawn) the results were Fluor 339 460 2.5*, MK inhibit 6, NADH coupling 2%, A340 absorber 1 and Spn PMK inh 4.
Screening COC(=O)C1=C(C)NC(C)=C(C(=O)OC)C1c1ccccc1[N+](=O)[O-] returned Fluor 339 460 0.57, MK inhibit 4, NADH coupling 4%, A340 absorber 0.98, Spn DPM-DC inh inactive and Spn PMK inh 7.
For COc1ccc2[nH]c(=O)c(CN(C(=O)C3CCCO3)c3cccc(C)c3)cc2c1 (stereo not drawn) the results were Fluor 339 460 2.4*, MK inhibit 8, NADH coupling 10%, A340 absorber 1.1, Spn DPM-DC inh inactive and Spn PMK inh 6.
`C/C(=N\O)c1c(C)c2ccccc2n1C` gave Fluor 339 460 1.1, MK inhibit 1, NADH coupling 4%, A340 absorber 1, Spn DPM-DC inh inactive and Spn PMK inh 10.
